In PubChem BioAssay (NCATS):
Inconclusive results are not listed. Activity calls are given as the source filed them. Unless noted, calls come from the whole dose curve; as a rule, active = well fitted curve in the direction sought with a large enough effect; inconclusive = small, poorly fitted or top-dose-only effect, or another doubt; inactive = no such curve, though single readings can be large; an effect the other way counts as inactive or inconclusive.

Columns and labels:
[1] = target: Glucocorticoid receptor (Homo sapiens) (UniProt P04150); assay: GR-GFP Redistribution (AID 450;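 active = compounds whose dose series gives a full or clear partial fitted curve of increased nuclear translocation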; note: potency is the fitted concentration of half-maximal effect); conditions: U2OS GR-GFP nuclear translocation, laser cytometry, 2 h
Glucocorticoid receptor (Homo sapiens), sequence (P04150 whole entry, looked up): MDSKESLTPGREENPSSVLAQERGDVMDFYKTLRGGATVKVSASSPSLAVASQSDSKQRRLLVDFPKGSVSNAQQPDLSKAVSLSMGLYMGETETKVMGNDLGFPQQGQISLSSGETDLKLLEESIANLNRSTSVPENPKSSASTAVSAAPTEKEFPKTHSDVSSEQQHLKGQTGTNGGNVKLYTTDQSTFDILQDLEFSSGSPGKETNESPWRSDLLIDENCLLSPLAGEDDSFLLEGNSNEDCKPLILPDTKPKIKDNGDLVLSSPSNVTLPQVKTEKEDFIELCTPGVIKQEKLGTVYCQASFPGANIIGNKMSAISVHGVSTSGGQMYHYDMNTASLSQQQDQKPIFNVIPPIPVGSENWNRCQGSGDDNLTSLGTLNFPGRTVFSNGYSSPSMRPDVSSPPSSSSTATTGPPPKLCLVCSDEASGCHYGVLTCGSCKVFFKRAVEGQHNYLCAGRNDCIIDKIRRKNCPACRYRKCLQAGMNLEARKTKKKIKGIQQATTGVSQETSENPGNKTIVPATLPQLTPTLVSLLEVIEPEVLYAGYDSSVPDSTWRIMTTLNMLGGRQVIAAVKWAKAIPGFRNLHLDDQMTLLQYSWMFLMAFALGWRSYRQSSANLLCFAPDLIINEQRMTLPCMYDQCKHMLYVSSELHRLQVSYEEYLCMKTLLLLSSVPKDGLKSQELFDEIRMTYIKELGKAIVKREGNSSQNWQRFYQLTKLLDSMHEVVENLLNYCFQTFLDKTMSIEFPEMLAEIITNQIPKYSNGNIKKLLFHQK

[2] = target: Guanine nucleotide-binding protein G(i) subunit alpha-1 (Homo sapiens) (UniProt P63096); assay: qHTS Assay for Inhibitors of RGS12 GoLoco Motif Activity (Green Fluorophore) (AID 879); conditions: Galphai1/FITC-RGS12 GoLoco peptide, fluorescence polarization; series mostly up to 57.1 µM; note: potency is the fitted concentration of half-maximal effect
Guanine nucleotide-binding protein G(i) subunit alpha-1 (Homo sapiens), sequence (P63096 whole entry, looked up): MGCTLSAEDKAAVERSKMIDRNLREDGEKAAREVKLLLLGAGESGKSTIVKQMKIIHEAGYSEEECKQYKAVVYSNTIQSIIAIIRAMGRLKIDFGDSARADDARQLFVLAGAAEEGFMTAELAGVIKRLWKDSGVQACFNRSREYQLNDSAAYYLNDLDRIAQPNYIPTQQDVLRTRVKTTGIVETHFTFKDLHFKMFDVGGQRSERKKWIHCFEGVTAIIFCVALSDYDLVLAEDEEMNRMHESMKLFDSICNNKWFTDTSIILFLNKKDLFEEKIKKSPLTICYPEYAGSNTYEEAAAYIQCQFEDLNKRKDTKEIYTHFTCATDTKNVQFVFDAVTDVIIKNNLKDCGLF
How it was run: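 A drop in FITC polarization marked displacement of the FITC-tagged RGS12 GoLoco peptide (10 nM) from Gαi1 (50 nM). Compounds were incubated 10 min at room temperature in Tris pH 7.5 buffer containing 150 mM NaCl, 0.1 mM GDP and 0.05% NP40; unlabeled peptide titration served as control.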

[3] = target: Cytochrome P450 3A4 (Homo sapiens) (UniProt P08684); assay: qHTS Assay for Activators of Cytochrome P450 3A4 (AID 885); conditions: recombinant CYP3A4, Luciferin-PPXE luminescence, 60 min; series mostly up to 57.1 µM; note: nearly all actives have a fitted effect of over 65% in size
How it was run: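 Using 20nM recombinant human CYP3A4 in potassium phosphate (200mM), substrate Luciferin-PPXE at 25uM, luminescent luciferin detection followed a 60-min RT NADPH reaction; data scaled to 57 uM ketoconazole.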

[4] = qHTS Assay for Identification of Small Molecule Agonists for Hypoxia Response Element Signaling Pathway (AID 914; active = well fitted activation curve with a large enough effect in the signal ratio, with a control signal flat, not every such curve was filed as active; the % refers to the signal ratio; note: % of control where 0% means no effect); conditions: ME-180 (cervical carcinoma) HRE-bla reporter, beta-lactamase ratio, CoCl2, 17 h; activation: stronger effect = higher value
How it was run: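 Read-out: CCF4 FRET ratio of 460nm to 530nm emission (excitation 405nm) after 2.5 hours at room temperature, taken from HRE-bla ME-180 cells that had been exposed to compound and EC50 CoCl2 for 17 hours.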

[5] = qHTS Assay for Identification of Small Molecule Antagonists for Thrombopoietin (TPO) Signaling Pathway (AID 918); conditions: TPO-dependent cell signaling reporter, antagonist mode; note: potency is the fitted concentration of half-maximal effect; nearly all actives have a fitted effect of over 60% in size
How it was run: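 Antagonist mode at EC50 TPO (26 pM) in IL-3-free medium; murine Ba/F3 cells with human TPO receptor and GPIIb-promoter luciferase, 24 hrs at 37 C before luminescent detection.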

[6] = target: Muscarinic acetylcholine receptor M1 (Rattus norvegicus) (UniProt P08482); assay: qHTS Assay for Antagonists of Acetylcholine Muscarinic M1 Receptor: Kinetic Measurement of Intracellular Calcium Response (AID 943); conditions: M1-expressing cells, kinetic intracellular calcium fluorescence; series mostly up to 35.3 µM;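 note: Fluo-4 calcium signal as peak divided by basal fluorescence over 4 min; nearly all actives have a fitted effect of over 75% in size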
Muscarinic acetylcholine receptor M1 (Rattus norvegicus), sequence (P08482 whole entry, looked up): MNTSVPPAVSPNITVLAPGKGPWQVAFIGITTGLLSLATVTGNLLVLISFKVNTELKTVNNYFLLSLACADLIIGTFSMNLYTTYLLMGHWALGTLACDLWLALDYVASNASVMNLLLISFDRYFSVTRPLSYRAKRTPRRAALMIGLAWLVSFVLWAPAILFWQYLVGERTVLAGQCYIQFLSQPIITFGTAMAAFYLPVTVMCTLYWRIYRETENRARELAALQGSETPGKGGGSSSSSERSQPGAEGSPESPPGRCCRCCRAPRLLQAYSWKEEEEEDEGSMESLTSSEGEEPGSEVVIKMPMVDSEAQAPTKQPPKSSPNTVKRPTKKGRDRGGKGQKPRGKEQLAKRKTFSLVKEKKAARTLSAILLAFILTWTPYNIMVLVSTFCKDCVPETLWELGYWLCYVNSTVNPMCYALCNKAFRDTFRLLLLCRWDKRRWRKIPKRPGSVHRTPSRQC
How it was run: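 Quantitative HTS in CHO-M1 (rat receptor) cells: 10 min compound exposure ahead of 100 nM carbachol, Fluo-4 fluorescence followed 4 min, value expressed as peak-to-basal ratio.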

[7] = target: Muscarinic acetylcholine receptor M1 (Rattus norvegicus) (UniProt P08482); assay: qHTS Assay for Antagonists of Acetylcholine Muscarinic M1 Receptor: Measurement of IP-One Response (AID 944); conditions: CHO-M1 cells, IP-One HTRF, antagonist mode; series mostly up to 46.1 µM; note: nearly all actives have a fitted effect of over 75% in size
How it was run: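 Antagonism was measured as loss of carbachol-driven (EC80) IP1 accumulation in CHO cells carrying rat M1, using a homogeneous IP-One TR-FRET kit read at 620 and 665 nm.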

[8] = target: Pyruvate kinase (Leishmania mexicana) (UniProt Q27686); assay: qHTS Validation Assay for Inhibitors of Leishmania Mexicana Pyruvate Kinase (AID 945); note: potency is the fitted concentration of half-maximal effect; conditions: purified L. mexicana pyruvate kinase, enzyme activity, E451W mutant enzyme; series mostly up to 57.5 µM
Pyruvate kinase (Leishmania mexicana), sequence (Q27686 2-499 E452W): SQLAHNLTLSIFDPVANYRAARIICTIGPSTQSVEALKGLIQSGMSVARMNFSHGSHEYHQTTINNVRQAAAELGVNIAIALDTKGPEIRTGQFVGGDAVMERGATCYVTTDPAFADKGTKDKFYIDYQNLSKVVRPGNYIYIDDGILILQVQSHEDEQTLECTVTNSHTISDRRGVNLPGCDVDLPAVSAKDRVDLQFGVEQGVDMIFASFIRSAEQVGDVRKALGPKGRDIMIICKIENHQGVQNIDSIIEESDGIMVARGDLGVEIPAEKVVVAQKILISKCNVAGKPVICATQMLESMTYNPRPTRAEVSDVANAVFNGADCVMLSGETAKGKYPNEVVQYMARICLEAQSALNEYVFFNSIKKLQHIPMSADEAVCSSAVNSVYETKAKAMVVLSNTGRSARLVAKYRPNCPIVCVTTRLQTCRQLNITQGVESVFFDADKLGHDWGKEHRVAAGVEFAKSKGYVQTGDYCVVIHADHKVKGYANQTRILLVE
How it was run: (§1)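 Substrate mix (0.5 mM PEP, 0.1 mM ADP, 7 mM MgCl2, 50 mM KCl, pH 7.2 imidazole) received compound by pin tool, then 0.2 nM LmPYK E451W. After 1 h at room temperature, PKLight was added and luminescence measured.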

[9] = target: Pyruvate kinase PKM (Homo sapiens) (UniProt P14618); assay: qHTS Assay for Activators of Human Muscle Pyruvate Kinase (AID 954; active = well fitted curve in the direction sought with a large enough effect, not every such curve was filed as active;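 note: 0% = uninhibited enzyme and -100% = no enzyme or full thiadiazolimine inhibition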); conditions: purified human muscle pyruvate kinase, luciferase-coupled luminescence, 1 h; series mostly up to 57.5 µM
Pyruvate kinase PKM (Homo sapiens), sequence (P14618 whole entry, looked up): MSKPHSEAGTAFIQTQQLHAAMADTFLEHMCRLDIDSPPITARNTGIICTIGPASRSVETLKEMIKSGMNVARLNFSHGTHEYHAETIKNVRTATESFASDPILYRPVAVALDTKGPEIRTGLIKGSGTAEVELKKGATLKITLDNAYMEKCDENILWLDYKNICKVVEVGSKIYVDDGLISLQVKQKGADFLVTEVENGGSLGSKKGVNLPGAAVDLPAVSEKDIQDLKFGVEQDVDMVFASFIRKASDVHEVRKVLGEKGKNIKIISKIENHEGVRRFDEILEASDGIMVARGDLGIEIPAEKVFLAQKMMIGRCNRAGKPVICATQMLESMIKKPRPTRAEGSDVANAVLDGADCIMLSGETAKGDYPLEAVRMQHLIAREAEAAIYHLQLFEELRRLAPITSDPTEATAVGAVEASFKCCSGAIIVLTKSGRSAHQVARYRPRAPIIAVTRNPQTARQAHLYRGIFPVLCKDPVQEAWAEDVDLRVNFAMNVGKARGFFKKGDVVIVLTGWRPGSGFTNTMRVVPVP
How it was run: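 Screening used highly purified human pyruvate kinase M2 under submaximal activity, with PEP at its Km and ADP below Km. After an hour at room temperature, ATP was read by luciferase luminescence.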

[10] = target: Pyruvate kinase PKM (Homo sapiens) (UniProt P14618); assay: qHTS Assay for Inhibitors of Human Muscle Pyruvate Kinase (AID 958); conditions: purified human PKM enzyme activity; series mostly up to 57.5 µM
How it was run: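 ATP production by PKM2 detected via luciferase luminescence after 1 h room-temperature reaction (0.1 nM enzyme, PEP at Km 0.5 mM, ADP 0.1 mM, pH 7.2 imidazole buffer). Inhibition scaled to no-enzyme control; activation referenced to 0.3 nM enzyme wells.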

[11] = target: Pyruvate kinase (Leishmania mexicana) (UniProt Q27686); assay: qHTS Validation Assay for Activators of Leishmania Mexicana Pyruvate Kinase (AID 959); conditions: purified L. mexicana pyruvate kinase, enzyme activity; series mostly up to 57.5 µM
How it was run: as §1

[12] = target: Bile acid receptor (Homo sapiens) (UniProt Q96RI1); assay: qHTS assay for small molecule agonists of farnesoid X receptor signaling (AID 588527; calls by dose curve;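 note: 0% = vehicle basal and 100% = reference agonist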); conditions: HEK293T FXR-UAS-bla, beta-lactamase ratio, 16 h; activation: stronger effect = higher value
Bile acid receptor (Homo sapiens), sequence (Q96RI1 whole entry, looked up): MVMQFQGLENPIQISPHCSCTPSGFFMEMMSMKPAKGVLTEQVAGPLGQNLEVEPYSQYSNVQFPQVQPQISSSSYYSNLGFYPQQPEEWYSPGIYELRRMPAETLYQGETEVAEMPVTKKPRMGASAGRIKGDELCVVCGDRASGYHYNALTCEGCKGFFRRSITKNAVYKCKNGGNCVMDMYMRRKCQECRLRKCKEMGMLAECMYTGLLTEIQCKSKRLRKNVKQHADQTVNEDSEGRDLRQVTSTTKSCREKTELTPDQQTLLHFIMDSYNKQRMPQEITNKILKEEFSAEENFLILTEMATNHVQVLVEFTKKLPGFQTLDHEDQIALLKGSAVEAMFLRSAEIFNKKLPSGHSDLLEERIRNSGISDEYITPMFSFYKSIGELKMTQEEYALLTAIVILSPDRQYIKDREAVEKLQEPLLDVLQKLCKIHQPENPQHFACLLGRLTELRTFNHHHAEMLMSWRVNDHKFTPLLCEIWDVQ
How it was run: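 Quantitative HTS used FXR-UAS-bla HEK293T cells with 16 h compound incubation at 37 C. EC50 values came from concentration-response curves normalized to chenodeoxycholic acid.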

[13] = target: Glucocorticoid receptor (Homo sapiens) (UniProt P04150); assay: qHTS assay for small molecule agonists of glucocorticoid receptor signaling (AID 588532; active = well fitted curve in the direction sought with a large enough effect in the signal ratio, with a control signal flat; the % refers to the signal ratio;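 note: 100% = dexamethasone at 0.1 µM and 0% = DMSO only wells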); conditions: HeLa MMTV-bla, beta-lactamase ratio, agonist, 18 h; activation: stronger effect = higher value, percent of dexamethasone control, DMSO zero
How it was run: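 Agonist-mode qHTS: GRE-driven beta-lactamase in HeLa cells exposed 18 h to titrated compounds (up to 92 uM), then CCF4 ratio read after 2 h at RT; Hill-fitted EC50, efficacy relative to 0.1 uM dexamethasone.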

[14] = target: Peroxisome proliferator-activated receptor delta (Homo sapiens) (UniProt Q03181); assay: qHTS assay for small molecule agonists of peroxisome proliferator-activated receptor delta signaling (AID 588534; calls by dose curve;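 note: 0% = DMSO basal wells and 100% = positive control agonist at 10 µM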); conditions: HEK293T PPARdelta-UAS-bla, beta-lactamase ratio, 18 h; series mostly up to 76.7 µM
Peroxisome proliferator-activated receptor delta (Homo sapiens), sequence (Q03181 whole entry, looked up): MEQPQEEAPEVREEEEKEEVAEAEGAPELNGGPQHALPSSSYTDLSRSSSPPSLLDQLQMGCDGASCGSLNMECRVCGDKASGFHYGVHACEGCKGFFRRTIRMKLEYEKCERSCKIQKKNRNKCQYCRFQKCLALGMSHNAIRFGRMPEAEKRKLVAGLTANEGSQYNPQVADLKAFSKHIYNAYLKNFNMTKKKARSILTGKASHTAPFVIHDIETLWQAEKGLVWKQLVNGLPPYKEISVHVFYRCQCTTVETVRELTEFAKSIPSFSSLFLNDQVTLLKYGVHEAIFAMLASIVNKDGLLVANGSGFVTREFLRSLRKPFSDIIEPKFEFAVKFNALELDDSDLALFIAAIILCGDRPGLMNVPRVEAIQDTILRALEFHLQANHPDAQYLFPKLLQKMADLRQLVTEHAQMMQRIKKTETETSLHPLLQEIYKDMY
How it was run: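 EC50 and efficacy values derive from Hill fits of a concentration series in a beta-lactamase reporter cell assay. Exposure is 18 hrs at 37 C, with CCF4 fluorescence as the readout.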

[15] = qHTS assay for small molecule antagonists of peroxisome proliferator-activated receptor delta signaling (AID 588535; active = well fitted inhibition curve with a large enough effect in the signal ratio, with a control signal flat, not every such curve was filed as active; the % refers to the signal ratio;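 for max response: cells co-treated with a PPAR-delta agonist as stimulator during compound exposure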); conditions: HEK293T PPARd-UAS-bla, beta-lactamase FRET ratio, 18 h; 460 nm channel
How it was run: (§2)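 Antagonist-mode qHTS using GeneBLAzer PPAR-delta-UAS-bla HEK293T cells; compound exposure 18 hrs at 37 C over a titration. Ratiometric CCF4 fluorescence at 460/530 nm; concentration-response points fitted to the Hill equation.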

[16] = target: Peroxisome proliferator-activated receptor delta (Homo sapiens) (UniProt Q03181); assay: as above; conditions: HEK293T PPARd-UAS-bla, beta-lactamase FRET ratio, 18 h; series mostly up to 76.7 µM
How it was run: as §2

[17] = target: Peroxisome proliferator-activated receptor gamma (Homo sapiens) (UniProt P37231); assay: qHTS assay for small molecule agonists of peroxisome proliferator-activated receptor gamma signaling (AID 588536; active = well fitted curve in the direction sought with a large enough effect in the signal ratio, with a control signal flat, not every such curve was filed as active; the % refers to the signal ratio;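 note: 0% = DMSO basal wells and 100% = rosiglitazone at 2 µM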); conditions: HEK293 PPARg-UAS-bla, beta-lactamase ratio, 16 h; series mostly up to 76.7 µM
Peroxisome proliferator-activated receptor gamma (Homo sapiens), sequence (P37231 whole entry, looked up): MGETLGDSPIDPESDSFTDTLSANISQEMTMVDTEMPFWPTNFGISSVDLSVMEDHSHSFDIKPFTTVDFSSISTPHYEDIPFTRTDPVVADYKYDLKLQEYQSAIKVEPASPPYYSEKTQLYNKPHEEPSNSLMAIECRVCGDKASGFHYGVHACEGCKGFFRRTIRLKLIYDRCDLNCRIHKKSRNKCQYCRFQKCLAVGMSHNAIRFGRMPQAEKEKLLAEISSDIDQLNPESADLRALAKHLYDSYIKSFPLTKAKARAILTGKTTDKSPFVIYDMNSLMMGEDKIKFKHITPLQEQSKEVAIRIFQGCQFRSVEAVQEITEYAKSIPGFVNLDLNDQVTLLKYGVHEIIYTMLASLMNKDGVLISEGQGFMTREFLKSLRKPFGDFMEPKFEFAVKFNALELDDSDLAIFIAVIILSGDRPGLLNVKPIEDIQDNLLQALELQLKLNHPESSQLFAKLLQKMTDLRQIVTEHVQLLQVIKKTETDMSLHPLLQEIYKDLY
How it was run: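 Using GeneBLAzer HEK293 cells, response was quantified by CCF4 fluorescence and normalized between basal DMSO (0%) and rosiglitazone 2 uM (100%); curves yielded half-maximal stimulation concentration and efficacy.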

[18] = target: Thyroid hormone receptor beta (Homo sapiens) (UniProt P10828); assay: qHTS assay for small molecule agonists of thyroid hormone receptor beta signaling (AID 588545; calls by dose curve); conditions: TR-UAS-bla GripTite HEK 293, beta-lactamase ratio, agonist mode, 18 h; series mostly up to 76.7 µM
Thyroid hormone receptor beta (Homo sapiens), sequence (P10828 whole entry, looked up): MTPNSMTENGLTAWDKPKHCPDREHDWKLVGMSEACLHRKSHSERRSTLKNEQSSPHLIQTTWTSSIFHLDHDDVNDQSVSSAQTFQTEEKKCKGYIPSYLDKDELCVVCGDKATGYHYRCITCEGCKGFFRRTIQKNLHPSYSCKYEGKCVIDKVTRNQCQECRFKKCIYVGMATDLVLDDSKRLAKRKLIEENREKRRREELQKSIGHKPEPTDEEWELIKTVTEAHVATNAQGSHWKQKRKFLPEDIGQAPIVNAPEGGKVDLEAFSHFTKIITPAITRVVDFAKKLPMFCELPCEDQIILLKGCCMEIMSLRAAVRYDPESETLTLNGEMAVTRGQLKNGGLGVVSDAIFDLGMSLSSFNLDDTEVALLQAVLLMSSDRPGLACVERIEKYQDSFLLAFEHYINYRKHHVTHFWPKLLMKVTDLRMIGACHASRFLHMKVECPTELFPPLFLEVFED
How it was run: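 Cells (2500/well) were seeded, incubated 4 hrs at 37 C, dosed with a compound series, incubated 18 hrs, loaded with CCF4 dye for 2 hrs at RT, then read for fluorescence. Data were scaled between DMSO (0%) and 10 nM T3 (100%).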

[19] = qHTS assay for small molecule antagonists of retinoid X receptor alpha signaling (AID 588546; active = well fitted inhibition curve with a large enough effect in the signal ratio, with a control signal flat, not every such curve was filed as active; the % refers to the signal ratio;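 note: cells stimulated with 9-cis-retinoic acid as agonist; % is set by controls: 0 for no effect and ±100 for the full control effect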); conditions: HEK293T RXRa-UAS-bla, beta-lactamase ratio, antagonist mode; measured here: W530 green channel, cytotoxicity proxy
How it was run: (§3)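 Beta-lactamase reporter inhibition, read as CCF4 fluorescence ratio (ex 405, em 460/530 nm) after 2 h at RT. HEK293T UAS-bla cells, 2500/well, were stimulated with 9-cis-RA at 500 or 100 nM final alongside test compound for 18 h at 37 C.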

[20] = target: Retinoic acid receptor RXR-alpha (Homo sapiens) (UniProt P19793); assay: as above; conditions: HEK293T RXRa-UAS-bla, beta-lactamase ratio, antagonist mode
Retinoic acid receptor RXR-alpha (Homo sapiens), sequence (P19793 whole entry, looked up): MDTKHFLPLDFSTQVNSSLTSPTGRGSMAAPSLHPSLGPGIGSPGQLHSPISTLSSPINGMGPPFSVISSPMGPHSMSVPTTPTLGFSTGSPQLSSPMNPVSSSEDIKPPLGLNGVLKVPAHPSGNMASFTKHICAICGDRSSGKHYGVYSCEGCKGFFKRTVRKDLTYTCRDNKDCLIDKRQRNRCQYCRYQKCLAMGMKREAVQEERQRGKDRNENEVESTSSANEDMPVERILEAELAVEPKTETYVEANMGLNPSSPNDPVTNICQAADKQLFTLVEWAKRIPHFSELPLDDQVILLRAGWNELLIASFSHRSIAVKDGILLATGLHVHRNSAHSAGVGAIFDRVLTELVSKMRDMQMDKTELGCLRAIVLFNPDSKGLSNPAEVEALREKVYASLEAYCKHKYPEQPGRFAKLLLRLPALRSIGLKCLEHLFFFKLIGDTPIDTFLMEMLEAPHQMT
How it was run: as §3

Question: Which results are given for `CN[C@@H](C)[C@@H](O)c1ccccc1`?
Answer: Potency [1]: > 46 µM (inactive); Potency [2]: 7.94 µM (active); Potency [3]: inactive; activation [4]: 24.4% (inactive); Potency [5]: 3.16 µM (active); Potency [6]: inactive; Potency [7]: inactive; Potency [8]: 10 µM (active); outcome [9]: inactive; Potency [10]: 7.94 µM (active); outcome [11]: inactive

Question: With `C#CCN1CC(=O)N(COC(=O)[C@@H]2[C@@H](C=C(C)C)C2(C)C)C1=O` as the molecule, how does the activation [12] read?
Answer: The activation was 5.41% (inactive).

Question: What about the activation [13] of the same molecule?
Answer: Its activation is -0.459% (inactive).

Question: What about the outcome [14] of the same molecule?
Answer: The outcome was “inactive”.

Question: And the max response [15]?
Answer: Its max response is -9.7%.

Question: And the Potency [16]?
Answer: Its Potency is “inactive”.

Question: And the Potency [17]?
Answer: The Potency was “inactive”.

Question: And the Potency [18]?
Answer: Its Potency is “inactive”.

Question: What about the max response [19] of the same molecule?
Answer: Its max response is -1.89%.

Question: And the max response [20]?
Answer: The max response was -19.9% (inactive).

Question: With `CC(C)=CC1C(C(=O)OCc2coc(Cc3ccccc3)c2)C1(C)C` (centres undefined) as the molecule, how does the activation [12] read?
Answer: Its activation is 3.82% (inactive).

Question: And the activation [13]?
Answer: The activation was 2.93% (inactive).

Question: And the outcome [14]?
Answer: Its outcome is “inactive”.

Question: What about the max response [15] of the same molecule?
Answer: The max response was -29.1%.

Question: What about the Potency [16] of the same molecule?
Answer: Its Potency is “inactive”.

Question: And the Potency [17]?
Answer: Its Potency is “inactive”.

Question: What about the Potency [18] of the same molecule?
Answer: Its Potency is “inactive”.

Question: And the max response [19]?
Answer: Its max response is -14.2%.

Question: And the max response [20]?
Answer: The max response was 3.05% (inactive).
